Results as given in the supplement of paper PMC6555819.

Assays:
Test in all cases: PBM binding z-score (relative to random genomic background probes); higher = stronger binding; sequences stand for … in GC…GCGATTGACAGCGTAGAATGAAGG
[1] = tested on: PPARg:RXRa DBDmut IVT, anti-RXR (DBD mutation: RXRa K156A/R161A, NR concentration 270 nM, RXRa partner concentration 90 nM)
Method in brief: (§1)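 Ligand-free nuclear receptor dimers were bound for 1 h to custom Agilent 4×180K protein-binding microarrays. Detection used antibodies against each partner (one per run). Binding z-scores rest on regression-normalized fluorescence, with random background probes as the reference.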

[2] = tested on: PPARg:RXRa IVT, anti-PPARg (NR concentration 270 nM, RXRa partner concentration 90 nM)
Method in brief: as §1

[3] = tested on: PPARg DBDmut:RXRa IVT, anti-PPARg (DBD mutation: PPARg1 K132A/R137A, NR concentration 270 nM, RXRa partner concentration 90 nM)
Method in brief: as §1

[4] = tested on: PPARg DBDmut IVT, anti-PPARg (DBD mutation: PPARg1 K132A/R137A, NR concentration 270 nM)
Method in brief: as §1

[5] = tested on: PPARg homodimer (NR concentration 180 nM)
Method in brief: as §1

[6] = tested on: PXR:RXRa (NR concentration 270 nM, RXRa partner concentration 90 nM)
Method in brief: as §1

[7] = tested on: PXR homodimer (NR concentration 270 nM)
Method in brief: as §1

[8] = tested on: RARa:RXR (NR concentration 270 nM, RXRa partner concentration 90 nM)
Method in brief: as §1

[9] = tested on: RARa homodimer (NR concentration 270 nM)
Method in brief: as §1

[10] = tested on: RARb:RXRa (NR concentration 270 nM, RXRa partner concentration 90 nM)
Method in brief: as §1

CAGACTGGGGCAAAGGTTACCATACTCAGTACGA
PBM binding z-score [1]: 5.78 | PBM binding z-score [2]: 6.11 | PBM binding z-score [3]: 0.811 | PBM binding z-score [4]: -0.289 | PBM binding z-score [5]: 1.61 | PBM binding z-score [6]: 2.57 | PBM binding z-score [7]: 0.354 | PBM binding z-score [8]: 3.86 | PBM binding z-score [9]: 0.632 | PBM binding z-score [10]: 2.66

ATCGTAAGGTCGAGGTGAGTATAGAGAAAGGGAA
PBM binding z-score [1]: -0.153 | PBM binding z-score [2]: 1.72 | PBM binding z-score [3]: 1.12 | PBM binding z-score [4]: 1.14 | PBM binding z-score [5]: 1.07 | PBM binding z-score [6]: 1.68 | PBM binding z-score [7]: 0.189 | PBM binding z-score [8]: 2.17 | PBM binding z-score [9]: 0.395 | PBM binding z-score [10]: 3.22

CCTTCTAGGTCAATGGTCAGCTAAAGCAGCTCGC
PBM binding z-score [1]: 7.32 | PBM binding z-score [2]: 6.6 | PBM binding z-score [3]: 0.00752 | PBM binding z-score [4]: 0.699 | PBM binding z-score [5]: 2.03 | PBM binding z-score [6]: 0.931 | PBM binding z-score [7]: -0.321 | PBM binding z-score [8]: 1.73 | PBM binding z-score [9]: 0.51 | PBM binding z-score [10]: 3.85

CCTACTGGGCCAAGGTAATTGATCAGTCAAAGCA
PBM binding z-score [1]: 4.09 | PBM binding z-score [2]: 3.56 | PBM binding z-score [3]: -0.62 | PBM binding z-score [4]: -0.619 | PBM binding z-score [5]: -0.616 | PBM binding z-score [6]: -0.363 | PBM binding z-score [7]: -0.674 | PBM binding z-score [8]: 0.0953 | PBM binding z-score [9]: -0.936 | PBM binding z-score [10]: 0.0612

ATCTCTAGGTAACCAAGTTCAGTGATTGCCGAAC
PBM binding z-score [1]: 3.9 | PBM binding z-score [2]: 2.88 | PBM binding z-score [3]: 1.17 | PBM binding z-score [4]: 1.33 | PBM binding z-score [5]: 0.823 | PBM binding z-score [6]: 1.96 | PBM binding z-score [7]: 2.46 | PBM binding z-score [8]: 0.708 | PBM binding z-score [9]: 0.307 | PBM binding z-score [10]: 1.18

CCTACTGGGCCACGAAAGGTCACTGATTCAGTGA
PBM binding z-score [1]: 5.42 | PBM binding z-score [2]: 6.08 | PBM binding z-score [3]: 0.0808 | PBM binding z-score [4]: 0.166 | PBM binding z-score [5]: 1.93 | PBM binding z-score [6]: 4.63 | PBM binding z-score [7]: 0.0856 | PBM binding z-score [8]: 4.94 | PBM binding z-score [9]: 0.447 | PBM binding z-score [10]: 4.07

CCGACTGGGGCAGAAAGTTTACCATACCATCCGG
PBM binding z-score [1]: 1.85 | PBM binding z-score [2]: 0.907 | PBM binding z-score [3]: -1.52 | PBM binding z-score [4]: -1.73 | PBM binding z-score [5]: 0.00802 | PBM binding z-score [6]: -0.282 | PBM binding z-score [7]: 0.645 | PBM binding z-score [8]: -0.677 | PBM binding z-score [9]: -0.166 | PBM binding z-score [10]: 0.775

CCTCGGAGGACAACTGGAGGTCAGAGCTGCCAGA
PBM binding z-score [1]: 0.198 | PBM binding z-score [2]: 0.595 | PBM binding z-score [3]: -1.19 | PBM binding z-score [4]: -1.87 | PBM binding z-score [5]: 2.05 | PBM binding z-score [6]: 2.52 | PBM binding z-score [7]: 0.545 | PBM binding z-score [8]: 2.84 | PBM binding z-score [9]: 0.162 | PBM binding z-score [10]: 3.07

CTCGAAACGTCGTGCTCAGGTGAGTATACCAAAC
PBM binding z-score [1]: -0.582 | PBM binding z-score [2]: -0.171 | PBM binding z-score [3]: -0.256 | PBM binding z-score [4]: 0.311 | PBM binding z-score [5]: -0.393 | PBM binding z-score [6]: -0.468 | PBM binding z-score [7]: -0.608 | PBM binding z-score [8]: -0.466 | PBM binding z-score [9]: -0.557 | PBM binding z-score [10]: -0.265

TCTAGTTGGTAAAAGGTCACACACTCGAAATGCG
PBM binding z-score [1]: 3.1 | PBM binding z-score [2]: 5.1 | PBM binding z-score [3]: 1.72 | PBM binding z-score [4]: 2.8 | PBM binding z-score [5]: 5.34 | PBM binding z-score [6]: 5.37 | PBM binding z-score [7]: 2.68 | PBM binding z-score [8]: 6.35 | PBM binding z-score [9]: 5.12 | PBM binding z-score [10]: 4.93

TGGCCTAGGTCAGATCGGGCCAGTATACGCTATA
PBM binding z-score [1]: -0.485 | PBM binding z-score [2]: 1.03 | PBM binding z-score [3]: -1.16 | PBM binding z-score [4]: -1.38 | PBM binding z-score [5]: -0.396 | PBM binding z-score [6]: 0.928 | PBM binding z-score [7]: -0.757 | PBM binding z-score [8]: 0.548 | PBM binding z-score [9]: -1.18 | PBM binding z-score [10]: 2.85

CCTCCAAGGTCAAAGGTCAGTGAAGAGATGACGG
PBM binding z-score [1]: 3.51 | PBM binding z-score [2]: 5.62 | PBM binding z-score [3]: 0.87 | PBM binding z-score [4]: -0.101 | PBM binding z-score [5]: 3.71 | PBM binding z-score [6]: 6.78 | PBM binding z-score [7]: 2.06 | PBM binding z-score [8]: 8.62 | PBM binding z-score [9]: 3.07 | PBM binding z-score [10]: 6.03

GCTCGGAGGACAAGATCAGAGCTTTGTCCGTAGA
PBM binding z-score [1]: -0.785 | PBM binding z-score [2]: -0.327 | PBM binding z-score [3]: -1.13 | PBM binding z-score [4]: -1.46 | PBM binding z-score [5]: -1.73 | PBM binding z-score [6]: -0.776 | PBM binding z-score [7]: -0.689 | PBM binding z-score [8]: -0.823 | PBM binding z-score [9]: -1.48 | PBM binding z-score [10]: 0.581

TCTCGGAGGACACGAAGGTCAGAGCGTTCCAGAG
PBM binding z-score [1]: 1.02 | PBM binding z-score [2]: 1.49 | PBM binding z-score [3]: -0.71 | PBM binding z-score [4]: -1.07 | PBM binding z-score [5]: 1 | PBM binding z-score [6]: 1.87 | PBM binding z-score [7]: 0.555 | PBM binding z-score [8]: 1.84 | PBM binding z-score [9]: -0.476 | PBM binding z-score [10]: 3.4

AGAATCAGGTTAAGATCAGGGAAACAGAATACAT
PBM binding z-score [1]: 2.26 | PBM binding z-score [2]: 2.1 | PBM binding z-score [3]: 1.36 | PBM binding z-score [4]: 1.33 | PBM binding z-score [5]: 1.01 | PBM binding z-score [6]: 0.297 | PBM binding z-score [7]: 1.14 | PBM binding z-score [8]: 0.552 | PBM binding z-score [9]: 1.62 | PBM binding z-score [10]: 1.1

CCTAGTTGGTCAGGAGGTCATACACCGGATATGA
PBM binding z-score [1]: 1.25 | PBM binding z-score [2]: 3.03 | PBM binding z-score [3]: 0.324 | PBM binding z-score [4]: 0.888 | PBM binding z-score [5]: 3.21 | PBM binding z-score [6]: 3.99 | PBM binding z-score [7]: 1.57 | PBM binding z-score [8]: 4.19 | PBM binding z-score [9]: 1.23 | PBM binding z-score [10]: 3.33

GCAACTGGGGCAAAGCAGGTTACCATAAGGTTGG
PBM binding z-score [1]: 5.89 | PBM binding z-score [2]: 5.52 | PBM binding z-score [3]: 0.219 | PBM binding z-score [4]: -0.357 | PBM binding z-score [5]: -0.0265 | PBM binding z-score [6]: 0.339 | PBM binding z-score [7]: -0.607 | PBM binding z-score [8]: 0.838 | PBM binding z-score [9]: -0.392 | PBM binding z-score [10]: 0.995

ACAGACAGGTGATGAAGGTTACTCAGGCTATCAT
PBM binding z-score [1]: 0.431 | PBM binding z-score [2]: 0.604 | PBM binding z-score [3]: 0.785 | PBM binding z-score [4]: -0.154 | PBM binding z-score [5]: 0.281 | PBM binding z-score [6]: 0.38 | PBM binding z-score [7]: 0.162 | PBM binding z-score [8]: 0.715 | PBM binding z-score [9]: 0.502 | PBM binding z-score [10]: 0.957

ACTAGCAGGCCAAGTTTGGGACACTCAAACAAAG
PBM binding z-score [1]: 0.573 | PBM binding z-score [2]: 0.235 | PBM binding z-score [3]: -0.681 | PBM binding z-score [4]: -1.33 | PBM binding z-score [5]: -0.893 | PBM binding z-score [6]: -0.655 | PBM binding z-score [7]: -0.694 | PBM binding z-score [8]: -0.143 | PBM binding z-score [9]: -0.864 | PBM binding z-score [10]: 0.366

CCGACTGGGGCAATGTTACCATAACGCACAGCCA
PBM binding z-score [1]: 3.67 | PBM binding z-score [2]: 2.99 | PBM binding z-score [3]: -0.638 | PBM binding z-score [4]: -0.759 | PBM binding z-score [5]: 0.142 | PBM binding z-score [6]: -0.771 | PBM binding z-score [7]: -0.41 | PBM binding z-score [8]: -0.456 | PBM binding z-score [9]: 0.0364 | PBM binding z-score [10]: 0.351

CCTACTGGGCCACAGGTCATTGATTCCAATGCTC
PBM binding z-score [1]: 4.78 | PBM binding z-score [2]: 5.99 | PBM binding z-score [3]: -0.262 | PBM binding z-score [4]: -0.356 | PBM binding z-score [5]: 1.06 | PBM binding z-score [6]: 1.75 | PBM binding z-score [7]: 0.334 | PBM binding z-score [8]: 2.03 | PBM binding z-score [9]: -0.37 | PBM binding z-score [10]: 2.26

TAGCCTAGGTCATTGGGACAGTATAGTACGCATC
PBM binding z-score [1]: 3.11 | PBM binding z-score [2]: 3.8 | PBM binding z-score [3]: 1.3 | PBM binding z-score [4]: 0.736 | PBM binding z-score [5]: 2.9 | PBM binding z-score [6]: 1.78 | PBM binding z-score [7]: -0.233 | PBM binding z-score [8]: 2.5 | PBM binding z-score [9]: 0.512 | PBM binding z-score [10]: 3.75

ACAGACCGGTGATGAAGGTAACTCAGGCTATCAT
PBM binding z-score [1]: -0.264 | PBM binding z-score [2]: -0.316 | PBM binding z-score [3]: 0.0593 | PBM binding z-score [4]: 0.0893 | PBM binding z-score [5]: -0.0191 | PBM binding z-score [6]: -0.348 | PBM binding z-score [7]: -0.142 | PBM binding z-score [8]: -0.0159 | PBM binding z-score [9]: 0.27 | PBM binding z-score [10]: -0.139
